Results as given in ChEMBL document CHEMBL5724796, “Tm Shift (DSF) assay results for EUbOPEN Chemogenomics Library” (2024).
Residues, ends and D or L forms follow the SMILES beside them. *: point of attachment. Cbz = O=C(OCc1ccccc1)*

Legend:
Details in all cases: Compound concentration 20.0 uM
[1] = biological target: Tyrosine-protein kinase ABL1 (Homo sapiens) (UniProt P00519)
[2] = biological target: Bromodomain-containing protein 4 (Homo sapiens) (UniProt O60885)
[3] = biological target: Cyclin-dependent kinase 2 (Homo sapiens) (UniProt P24941)
[4] = biological target: Casein kinase I isoform delta (Homo sapiens) (UniProt P48730)
[5] = biological target: Glycogen synthase kinase-3 beta (Homo sapiens) (UniProt P49841)
[6] = biological target: Mitogen-activated protein kinase 1 (Homo sapiens) (UniProt P28482)
[7] = biological target: T1, Aurora kinase A (Homo sapiens) (UniProt O14965)
T1 sequence (whole entry): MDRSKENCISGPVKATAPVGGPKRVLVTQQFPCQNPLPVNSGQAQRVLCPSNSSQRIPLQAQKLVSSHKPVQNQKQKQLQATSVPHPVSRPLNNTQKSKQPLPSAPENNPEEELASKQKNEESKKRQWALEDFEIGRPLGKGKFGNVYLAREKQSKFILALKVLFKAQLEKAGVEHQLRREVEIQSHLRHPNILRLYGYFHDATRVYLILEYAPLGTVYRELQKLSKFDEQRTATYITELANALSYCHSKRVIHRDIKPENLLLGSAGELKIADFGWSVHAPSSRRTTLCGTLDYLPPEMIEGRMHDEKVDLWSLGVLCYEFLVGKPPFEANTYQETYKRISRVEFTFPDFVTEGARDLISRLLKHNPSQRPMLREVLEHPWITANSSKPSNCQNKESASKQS

[8] = biological target: T2, Transcription intermediary factor 1-alpha (Homo sapiens) (UniProt O15164)
T2 sequence (whole entry): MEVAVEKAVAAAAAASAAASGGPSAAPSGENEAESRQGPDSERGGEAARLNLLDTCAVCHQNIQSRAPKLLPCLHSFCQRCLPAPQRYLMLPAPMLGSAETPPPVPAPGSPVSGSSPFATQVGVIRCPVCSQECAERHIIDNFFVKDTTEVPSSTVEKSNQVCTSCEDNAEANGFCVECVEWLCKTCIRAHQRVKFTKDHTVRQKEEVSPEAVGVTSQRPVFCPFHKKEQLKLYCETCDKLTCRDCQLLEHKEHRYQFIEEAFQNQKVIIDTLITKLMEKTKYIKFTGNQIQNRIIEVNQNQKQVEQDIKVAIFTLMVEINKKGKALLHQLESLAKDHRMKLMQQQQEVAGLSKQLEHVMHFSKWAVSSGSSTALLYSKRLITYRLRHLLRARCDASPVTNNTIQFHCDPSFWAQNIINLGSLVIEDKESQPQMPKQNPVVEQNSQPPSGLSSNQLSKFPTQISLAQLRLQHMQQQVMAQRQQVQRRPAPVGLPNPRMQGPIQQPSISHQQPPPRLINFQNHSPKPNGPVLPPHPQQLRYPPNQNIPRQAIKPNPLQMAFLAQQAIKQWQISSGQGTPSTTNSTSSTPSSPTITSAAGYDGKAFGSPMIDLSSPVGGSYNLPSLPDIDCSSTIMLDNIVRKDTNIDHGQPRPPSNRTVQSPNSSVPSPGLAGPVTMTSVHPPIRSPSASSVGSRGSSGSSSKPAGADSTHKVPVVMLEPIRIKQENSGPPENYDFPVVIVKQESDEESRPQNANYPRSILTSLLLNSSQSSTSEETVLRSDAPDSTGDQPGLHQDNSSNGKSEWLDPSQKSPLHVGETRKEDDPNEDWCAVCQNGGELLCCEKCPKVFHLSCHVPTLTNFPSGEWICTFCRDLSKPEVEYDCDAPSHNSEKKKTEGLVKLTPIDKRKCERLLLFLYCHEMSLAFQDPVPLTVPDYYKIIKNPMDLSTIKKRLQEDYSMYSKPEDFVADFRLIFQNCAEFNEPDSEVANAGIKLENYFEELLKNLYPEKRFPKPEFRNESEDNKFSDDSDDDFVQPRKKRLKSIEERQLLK

Chain of Glycogen synthase kinase-3 beta (Homo sapiens) (P49841 whole entry, looked up): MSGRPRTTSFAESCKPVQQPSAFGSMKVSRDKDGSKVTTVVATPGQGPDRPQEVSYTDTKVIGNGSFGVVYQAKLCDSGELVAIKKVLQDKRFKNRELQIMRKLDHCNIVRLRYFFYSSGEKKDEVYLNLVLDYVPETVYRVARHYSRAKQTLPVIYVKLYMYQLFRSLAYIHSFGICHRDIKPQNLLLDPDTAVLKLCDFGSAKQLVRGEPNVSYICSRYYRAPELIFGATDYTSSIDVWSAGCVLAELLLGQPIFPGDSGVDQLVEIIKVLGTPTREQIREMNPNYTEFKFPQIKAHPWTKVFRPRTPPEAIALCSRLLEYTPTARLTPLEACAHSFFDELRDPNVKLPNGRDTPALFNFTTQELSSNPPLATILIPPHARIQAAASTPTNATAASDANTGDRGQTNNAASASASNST
Chain of Casein kinase I isoform delta (Homo sapiens) (P48730 whole entry, looked up, canonical isoform): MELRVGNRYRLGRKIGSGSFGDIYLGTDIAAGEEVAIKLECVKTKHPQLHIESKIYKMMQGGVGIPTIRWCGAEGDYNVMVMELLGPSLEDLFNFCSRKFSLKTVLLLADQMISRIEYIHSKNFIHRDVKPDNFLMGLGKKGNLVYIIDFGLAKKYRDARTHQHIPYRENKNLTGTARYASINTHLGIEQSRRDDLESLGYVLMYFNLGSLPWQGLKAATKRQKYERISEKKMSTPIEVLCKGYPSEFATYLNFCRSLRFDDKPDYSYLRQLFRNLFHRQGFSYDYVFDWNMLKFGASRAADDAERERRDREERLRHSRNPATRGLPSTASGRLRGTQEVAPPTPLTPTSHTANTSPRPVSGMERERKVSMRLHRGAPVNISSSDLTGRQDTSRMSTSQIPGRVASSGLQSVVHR
Chain of Tyrosine-protein kinase ABL1 (Homo sapiens) (P00519 whole entry): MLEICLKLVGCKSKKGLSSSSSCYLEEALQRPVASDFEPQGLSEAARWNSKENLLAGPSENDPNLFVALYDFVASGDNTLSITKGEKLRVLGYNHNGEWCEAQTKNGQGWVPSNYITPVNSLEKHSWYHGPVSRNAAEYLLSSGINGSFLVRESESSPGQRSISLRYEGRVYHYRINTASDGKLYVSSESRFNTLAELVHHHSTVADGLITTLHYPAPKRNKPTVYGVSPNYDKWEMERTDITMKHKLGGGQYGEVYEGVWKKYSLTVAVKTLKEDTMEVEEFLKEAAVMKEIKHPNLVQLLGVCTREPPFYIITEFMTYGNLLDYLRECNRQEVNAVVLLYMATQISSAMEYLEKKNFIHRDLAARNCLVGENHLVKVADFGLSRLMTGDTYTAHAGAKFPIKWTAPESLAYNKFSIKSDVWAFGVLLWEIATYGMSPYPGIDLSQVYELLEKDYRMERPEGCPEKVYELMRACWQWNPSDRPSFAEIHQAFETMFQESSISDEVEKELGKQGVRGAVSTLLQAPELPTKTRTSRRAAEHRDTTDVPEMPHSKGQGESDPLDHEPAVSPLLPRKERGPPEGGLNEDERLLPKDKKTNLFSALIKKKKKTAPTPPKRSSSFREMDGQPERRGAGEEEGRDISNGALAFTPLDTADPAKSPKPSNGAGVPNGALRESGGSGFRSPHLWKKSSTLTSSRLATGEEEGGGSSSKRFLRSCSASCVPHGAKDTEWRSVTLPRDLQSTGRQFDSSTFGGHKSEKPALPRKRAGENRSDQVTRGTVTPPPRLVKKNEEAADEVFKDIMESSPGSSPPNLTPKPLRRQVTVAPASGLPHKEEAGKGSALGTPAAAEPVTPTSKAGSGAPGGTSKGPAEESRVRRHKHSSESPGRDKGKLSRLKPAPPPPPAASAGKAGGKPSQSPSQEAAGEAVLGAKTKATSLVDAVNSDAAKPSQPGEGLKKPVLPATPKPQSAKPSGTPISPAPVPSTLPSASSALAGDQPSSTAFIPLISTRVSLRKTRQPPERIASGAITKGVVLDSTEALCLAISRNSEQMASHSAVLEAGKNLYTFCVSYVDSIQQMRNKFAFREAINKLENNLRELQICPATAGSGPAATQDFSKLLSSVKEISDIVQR
Chain of Mitogen-activated protein kinase 1 (Homo sapiens) (P28482 whole entry): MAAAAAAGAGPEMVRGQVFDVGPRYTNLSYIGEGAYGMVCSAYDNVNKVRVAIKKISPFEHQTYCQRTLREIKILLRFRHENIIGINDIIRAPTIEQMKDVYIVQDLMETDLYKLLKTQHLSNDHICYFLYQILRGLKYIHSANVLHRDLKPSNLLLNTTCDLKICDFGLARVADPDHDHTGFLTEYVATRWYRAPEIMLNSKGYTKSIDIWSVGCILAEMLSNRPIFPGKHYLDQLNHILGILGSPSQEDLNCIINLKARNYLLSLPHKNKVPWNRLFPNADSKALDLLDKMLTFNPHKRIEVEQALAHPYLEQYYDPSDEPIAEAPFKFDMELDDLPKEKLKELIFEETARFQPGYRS

Compound	ΔTm [1] [°C]	ΔTm [2] [°C]	ΔTm [3] [°C]	ΔTm [4] [°C]	ΔTm [5] [°C]	ΔTm [6] [°C]	ΔTm [7] [°C]	ΔTm [8] [°C]
C[C@H](NC(=O)CCc1nc2ccccc2c(=O)[nH]1)c1ccccc1	0.18	0.84	0.79	0.42	-0.21	0.83	-1.25	0.31
CN(C)CCCN(CC[C@H](N)C(=O)O)C[C@H]1O[C@@H](n2cnc3c(N)ncnc32)[C@H](O)[C@@H]1O	0.32	-2.2	-0.1	0.02	-1.16	0.04	-0.74	-1.49
O=c1[nH]c(Oc2cnn(Cc3ccccc3)c2)nc2cnccc12	0.64	-2.42	0.14	-0.09	0.35	0.33	-1.07	0.34
CC(=O)N[C@@H](Cc1ccc(O)cc1)C(=O)N[C@H](C(=O)N[C@@H](C)C(=O)N[C@H](C=O)CC(=O)O)C(C)C	0.25	-2.08	0.16	0.05	-0.9	-0.12	-1.08	-0.33
NC(=O)C1CN(CCCCC(c2ccc(F)cc2)c2ccc(F)cc2)CCN1CC(=O)Nc1c(Cl)cc(N)cc1Cl (configuration not stated)	-3.72	-1.03	-3.44	-5.13	-5.78	-8.93	-8.05	4.39
CCN(CC)C(=O)/C(C#N)=C/c1cc(O)c(O)c([N+](=O)[O-])c1	0.3	0.45	0.11	-0.1	-0.28	0.32	-0.58	0.24
CC(C)c1ccc(-c2cc(=O)c3ccccc3o2)cc1	1.37	-0.23	-0.03	0.58	0	0.37	-1.77	-0.62
O=[N+]([O-])c1ccc(CSc2ncnc3c2ncn3[C@@H]2O[C@H](CO)[C@@H](O)[C@H]2O)cc1	-0.08	-1.24	-0.1	-0.39	-0.67	0.1	-1.6	-0.18
CC(=O)N[C@@H](CC(=O)O)C(=O)N[C@@H](CC(N)=O)C(=O)N[C@@H](CC(C)C)C(=O)N[C@H](C=O)CC(=O)O	0.21	-3.48	0.27	-0.23	-0.99	0.1	-0.95	0.8
CC(=O)Nc1ccc(-c2cc(-c3ccccc3)nc3cc(C(=O)NCCCn4ccnc4)nn23)cc1	0.52	1.46	-0.15	1.15	-0.59	0.9	-0.25	-2.15
O=C(NC[C@H](O)CN1CCc2ccccc2C1)c1cc(NC2COC2)ncn1	0.58	-1.3	0.75	0.5	-0.25	0.04	-0.01	-0.84
O=C1CCc2cc(OCCCCc3nnnn3C3CCCCC3)ccc2N1	0.01	-0.81	-0.24	-0.48	-0.04	0.01	-1.24	-0.24
O=[N+]([O-])c1c(Nc2cc(F)cc(Cl)c2)ccc2nonc12	0.44	-2.93	0.03	-0.44	-0.33	0.07	-2.49	-0.26
CCc1nc2c(C)cc(N3CCN(CC(=O)N4CC(O)C4)CC3)cn2c1N(C)c1nc(-c2ccc(F)cc2)c(C#N)s1	0.01	2.78	0.06	0.35	-0.27	0.06	-2.2	0.03
CC(=O)N[C@@H](C)C(=O)N[C@@H](CCC(=O)O)C(=O)N[C@H](C(=O)N[C@@H](C=O)CC(=O)O)C(C)C	0.22	-2.8	-0.37	0.14	-0.69	0.23	-1.91	-0.66
Cc1cccc(Nc2ccncc2S(=O)(=O)NC(=O)NC(C)C)c1	0.72	-2.84	-0.02	-0.02	-0.74	0.43	-2.33	0.72
CCn1c(=O)c(C)cn(Cc2nnc(-c3ccc(F)c(OC)c3F)s2)c1=O	0.22	-0.83	0.23	0.22	0	-4.56	-2.75	-0.83
COC(=O)[C@@H]1CC2=CC(=O)CC[C@]2(C)[C@@]23O[C@@H]2C[C@@]2(C)[C@@H](CC[C@@]24CCC(=O)O4)[C@H]13	0.55	-1.74	-0.21	0.47	-0.8	0.21	-0.81	-0.62
C[C@@H](COCCC(=O)N1CCN(c2ncc(C(F)(F)F)cn2)CC1)Nc1cn[nH]c(=O)c1C(F)(F)F	0.66	-3.06	-0.01	-0.13	0	0.21	-2.44	-0.58
CC1(NC(=O)COc2cccc(-c3nc4c(c(Nc5ccc(-c6cn[nH]c6)cc5)n3)CN(C3CCC3)CC4)c2)CC1	0.81	-2.72	0.02	-0.75	-0.18	0.14	0.11	-0.35

Compound	ΔTm [1] [°C]	ΔTm [2] [°C]	ΔTm [3] [°C]	ΔTm [4] [°C]	ΔTm [5] [°C]	ΔTm [6] [°C]	ΔTm [7] [°C]	ΔTm [8] [°C]
CNC(=O)N1CCc2c(c(N3CCCc4cc(-c5cnn(C)c5)c(C(F)F)cc43)nn2C2CCOCC2)C1	0.09	1.4	0.2	0.34	-0.47	-0.36	-1.06	-2.05
Nc1ccccc1NC(=O)c1ccc(CNC(=O)OCc2cccnc2)cc1	0.63	-1.69	0.81	0.33	-0.75	0.21	0.05	-1.42
N=C(N)SCc1ccc(CN2C(=O)C(=O)c3cc(C(F)(F)F)ccc32)cc1	-0.91	-2.92	0.03	0.19	-0.71	0.42	-1.8	0
OC1CN=C2c3ccn([C@@H]4O[C@H]([C@H](O)c5ccc(Cl)cc5)[C@@H](O)[C@H]4O)c3N=CN21 (some centres not stated)	0.73	-1.38	0.66	0.22	-0.73	0.16	-0.39	-1.14
Cc1cc(/N=N/c2ccc(S(=O)(=O)Nc3ccccn3)cc2)c(N)cc1O	0.27	9	1.3	-0.2	-0.93	0.31	-2.28	1
Cc1ncsc1-c1ccc([C@H](C)NC(=O)[C@@H]2C[C@@H](O)CN2C(=O)[C@@H](NC(=O)COCCCOCCNC(=O)C[C@@H]2N=C(c3ccc(Cl)cc3)c3c(sc(C)c3C)-n3c(C)nnc32)C(C)(C)C)cc1	-0.44	7	-3.66	0.48	0	0	0	-3.36
O=C(Oc1cccc(F)c1OC(=O)c1cccc(O)c1)c1cccc(O)c1	0.98	-0.67	0.91	0.57	-0.64	0.41	-0.91	1.67
N=C(N)NC(=O)c1cnn(-c2cccc3ncccc23)c1C1CC1	0.57	-3	-0.15	-0.36	-0.31	0.09	-2.42	-0.58
CCCC1O[C@@H]2C[C@H]3[C@@H]4CCC5=CC(=O)C=C[C@]5(C)[C@H]4[C@@H](O)C[C@]3(C)[C@]2(C(=O)CO)O1 (some centres not stated)	0.48	-1.67	0.01	-0.03	-0.4	-0.27	-0.16	-0.81
CS(=O)(=O)c1ccc(Oc2cc(F)cc(C#N)c2)c2c1C(O)C(F)C2 (configuration not stated)	0.53	-2.49	0.01	-0.13	-0.04	0.54	-2.47	-0.39
Cn1ncc(-c2nn(C)c3ncnc(N4CCC4)c23)c1-c1ccc(C(F)(F)F)cc1	0.03	-2.92	-1.77	-0.3	-1.09	0.4	-2.16	-2.31
CCCOC(=O)N1CCN(C(=O)c2ccc3c(Cl)cc(-c4ccc(C5(N)CC5)cc4)nc3c2)C[C@H]1C	0.57	-1.83	0.05	0.03	-1.68	-7.2	0.93	-3.45
Cc1c(F)c(N)cc(C(=O)Nc2cc(-n3cc(C(=O)NCCCN4CCOCC4)nn3)ccc2N2CCN(C)CC2)c1Cl	0.14	-3.1	0.07	0.04	-0.82	0.14	-2.25	-0.56
COc1cc2c(NC3CCN(C)CC3)cc(-c3ccc(C)o3)nc2cc1OCCCN1CCCC1	0.3	0.18	0.69	0.17	0.49	0.01	0.09	-0.54
O=CC1CCCN1C(=O)C1CCCN1C(=O)OCc1ccccc1 (stereo not drawn) (Cbz-Pro-Pro-aldehyde; configuration not given here)	0.3	-1.06	-0.15	0.22	-0.2	0.12	-0.83	-0.47
CNCCN(C)Cc1cn[nH]c1-c1ccc(OC2CC(OCCC3CCOCC3)C2)cc1 (configuration not stated)	0.66	-1.82	0.43	0.19	-0.94	0.05	-0.58	-1.33
Cc1ccc(NC2=CC(=O)c3sc(C)nc3C2=O)cc1	0.31	-1.66	0.97	-0.17	-0.8	0.04	-0.65	-1.44
CN1CC[C@@H](Oc2ccc(F)c(-c3nc4c(o3)C(=O)c3ccccc3C4=O)c2Cl)C1	0.09	0.99	0.38	-0.29	-0.09	0.24	-1.95	-0.66
CC(C)(C)OC(=O)Nc1ccc(-c2cc(C(=O)NCCCCCCC(=O)NO)no2)cc1	-1.36	0	-1.64	-3.22	0	0	-4.92	-2.07
